# This is part of a sample that, as a whole, favours compounds with a hit. Of some 79,000 tested, about 15% had one in any assay. Calls of active or inactive are those of the source. Rule as the data show it: active = growth inhibition above about 70%; inactive = the rest.
# Test: NCI Yeast Anticancer Drug Screen. Data for the rad50 strain (AID 155);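 also: 0% = growth of vehicle-only cultures of the same strain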
# Details: S. cerevisiae rad50 strain growth inhibition; at 50.0 µM (retest, dose inferred, filed as 5.0); hits give high values
# Outline: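 Compounds were tested on a yeast strain with an engineered DNA damage repair alteration; the reported value is growth inhibition normalised to vehicle treatment.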
row,SMILES,growth inhibition
1,CN(C)c1ccc(/C=C(\C#N)c2cccc(Cl)c2)cc1,-8% (inactive)
2,Cc1ccc(S(=O)(=O)NNc2nc(N(C)C)nc(N(C)C)n2)cc1,7% (inactive)
3,CC(NNC(=S)NCc1ccccc1)c1cc2ccccc2cn1 (configuration not stated),88% (active)
4,COc1ccc(Cc2c(-c3ccc(C)cc3)n[nH]c(=O)c2C2C(=O)N(c3ccccc3)N=C2c2ccccc2)cc1 (configuration not stated),95% (active)
5,CC1(c2ccccc2)OC(=O)C=CC1=O (configuration not stated),99% (active)
6,CC1CCC(C)(C)c2cc([N+](=O)[O-])cc([N+](=O)[O-])c21 (configuration not stated),99% (active)
7,CC1(C)CC(=O)C(/C=N/c2nc(-c3cccc([N+](=O)[O-])c3)cs2)=C(O)C1,99% (active)
8,O=[N+]([O-])C(=C1Nc2ccccc2N1)C(Cl)=C(Cl)Cl,8% (inactive)
9,COc1ccc2c(c1)C1(C)CCCC(C)(C(=O)O)C1C(Br)C2=O (configuration not stated),91% (active)
10,COc1cc(NCC(C)(O)CN2CCC(C)CC2C)c2ncccc2c1 (configuration not stated),57% (inactive)
11,ClC/C=C/c1ccccc1,31% (inactive)
12,O=C(c1ccc(O)c(Br)c1)c1cc(Br)ccc1O,98% (active)
13,COc1ccc(OP2(Oc3ccc(OC)cc3)=NP(Oc3ccc(OC)cc3)(Oc3ccc(OC)cc3)=NP(Oc3ccc(OC)cc3)(Oc3ccc(OC)cc3)=NP(Oc3ccc(OC)cc3)(Oc3ccc(OC)cc3)=N2)cc1,2% (inactive)
14,COc1ccccc1NC(=O)CSC(N)=O,24% (inactive)
15,Cc1ccc(N=C(N)Nc2ccc(C)cn2)nc1,78% (active)
16,FC(F)(F)c1nc(Cl)nc2nc[nH]c12,-9% (inactive)
17,O=[N+]([O-])c1ccccc1CC(c1c[nH]c2ccccc12)c1c[nH]c2ccccc12,73% (active)
18,O=C(O)C1CCCCC1.[Ag],99% (active)
19,CC(C)c1ccc(O)c(O)c(=O)c1,89% (active)
20,CC(C)(C)c1ccc(Sc2ncnc3ccccc23)cc1,78% (active)
21,CC(C)NC(=O)CN1C(=O)NC(C)(c2ccccc2)C1=O (configuration not stated),-1% (inactive)
22,COc1cccc(N2CCN(CC(O)COc3cc4c(c5c3CCCC5)CCCC4)CC2)c1 (configuration not stated),95% (active)
23,CC(CCN)(CCN)[N+](=O)[O-],18% (inactive)

# Same assay, conditions: S. cerevisiae rad50 strain growth inhibition; at 50.0 µM; hits give high values
row,SMILES,growth inhibition
1,CC1=CC2OC3CC4OC(=O)/C=C/C=C/C(C(C)O)OCC(=O)C(C)CC(=O)OCC2(CC1)C4(C)C31CO1 (configuration not stated),90.8% (active)
2,Cc1cc(=O)oc2c3c(ccc12)OC(c1ccc(Br)cc1)CC3=O (configuration not stated),6.65% (inactive)
3,OCC(O)C(O)C(O)/C=N\Nc1ccccc1 (configuration not stated),49.6% (inactive)
4,CN(C)Cc1ccc2[nH]c3c(c2c1)CCCC3,66.8% (inactive)
5,CC(C)CCCC(C)C1CCC2C3CC=C4OC(=O)CCC4(C)C3CCC12C (configuration not stated),83.4% (active)
6,CC(C(=O)c1ccc2cc(Br)c3ccccc3c2c1)N(C)C (configuration not stated),99.4% (active)
7,O=[N+]([O-])c1ccccc1SCc1ccccc1,85.4% (active)
8,C(=P(c1ccccc1)(c1ccccc1)c1ccccc1)[P+](c1ccccc1)(c1ccccc1)c1ccccc1,99.3% (active)
9,CCOC(=O)N1CCN(C(=S)N/N=C(\C)c2ncccn2)CC1,99.4% (active)
10,CCC1(C)C(C#N)(C#N)C1(C#N)C#N,81.7% (active)
11,Cc1ccccc1C(O)(c1ccccc1C)C1(O)CCN(C)CC1,86.2% (active)
12,Oc1c(C(Nc2ccccn2)c2ccccc2)ccc2cccnc12 (configuration not stated),94.6% (active)
13,Cc1ccc(C(CN(C)C)C(=O)c2ccccc2)cc1C (configuration not stated),4.8% (inactive)
14,COC(=O)/C=C(\NC1CC(OC2C[C@](O)(C(C)=O)Cc3c(O)c4c(c(O)c32)C(=O)c2c(OC)cccc2C4=O)OC(C)C1O)C(=O)OC (some centres not stated),97.5% (active)
15,CC1(C)C/C(=N/NC(N)=S)C(=NO)/C(=N\NC(N)=S)C1,75% (active)
16,Cc1cc2c(c(C(N)=O)c1C)-c1cccc(F)c1C2=O,77.4% (active)
17,CN(C)c1ccc(/C=C(\C#N)c2cccc(Cl)c2)cc1,16.7% (inactive)
18,Cc1ccc(S(=O)(=O)NNc2nc(N(C)C)nc(N(C)C)n2)cc1,9.15% (inactive)
19,CC(NNC(=S)NCc1ccccc1)c1cc2ccccc2cn1 (configuration not stated),82.2% (active)
20,COc1ccc(Cc2c(-c3ccc(C)cc3)n[nH]c(=O)c2C2C(=O)N(c3ccccc3)N=C2c2ccccc2)cc1 (configuration not stated),97% (active)

row,SMILES,growth inhibition
1,CC1(c2ccccc2)OC(=O)C=CC1=O (configuration not stated),99.4% (active)
2,CC1CCC(C)(C)c2cc([N+](=O)[O-])cc([N+](=O)[O-])c21 (configuration not stated),-6.5% (inactive)
3,CC1(C)CC(=O)C(/C=N/c2nc(-c3cccc([N+](=O)[O-])c3)cs2)=C(O)C1,99% (active)
4,O=[N+]([O-])C(=C1Nc2ccccc2N1)C(Cl)=C(Cl)Cl,-4.9% (inactive)
5,COc1ccc2c(c1)C1(C)CCCC(C)(C(=O)O)C1C(Br)C2=O (configuration not stated),69.8% (inactive)
6,COc1cc(NCC(C)(O)CN2CCC(C)CC2C)c2ncccc2c1 (configuration not stated),83.2% (active)
7,ClC/C=C/c1ccccc1,68.8% (inactive)
8,O=C(c1ccc(O)c(Br)c1)c1cc(Br)ccc1O,95.7% (active)
9,COc1ccc(OP2(Oc3ccc(OC)cc3)=NP(Oc3ccc(OC)cc3)(Oc3ccc(OC)cc3)=NP(Oc3ccc(OC)cc3)(Oc3ccc(OC)cc3)=NP(Oc3ccc(OC)cc3)(Oc3ccc(OC)cc3)=N2)cc1,61.3% (inactive)
10,COc1ccccc1NC(=O)CSC(N)=O,71% (active)
11,Cc1ccc(N=C(N)Nc2ccc(C)cn2)nc1,84.5% (active)
12,FC(F)(F)c1nc(Cl)nc2nc[nH]c12,26.4% (inactive)
13,O=[N+]([O-])c1ccccc1CC(c1c[nH]c2ccccc12)c1c[nH]c2ccccc12,86% (active)
14,O=C(O)C1CCCCC1.[Ag],90.3% (active)
15,CC(C)c1ccc(O)c(O)c(=O)c1,92.8% (active)
16,CC(C)(C)c1ccc(Sc2ncnc3ccccc23)cc1,90.8% (active)
17,CC(C)NC(=O)CN1C(=O)NC(C)(c2ccccc2)C1=O (configuration not stated),75.5% (active)
18,COc1cccc(N2CCN(CC(O)COc3cc4c(c5c3CCCC5)CCCC4)CC2)c1 (configuration not stated),64.2% (inactive)
19,CC(CCN)(CCN)[N+](=O)[O-],8.3% (inactive)
